# Measured values published in PubChem BioAssay.
# Values joined by “and” are separate entries in the source; they are usually repeats but may differ in a detail not shown here. Equal values may be shown once. Unmarked numbers belong to inactive results. Active and inactive are the calls of the source. Unless noted, the rule behind the calls is not given here.
# Key:
# [1] = antimalarial activity against Dd2 strain (AID 2302;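 active = growth inhibition above 50% at the single 2 µM test dose, taken to imply half-maximal potency below 2 µM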;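 note: 0% = DMSO untreated growth and 100% = chloroquine plus artemisinin killed control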); settings: P. falciparum Dd2 in RBCs, LDH growth readout, 72 h; at 2 µM; active compounds read high
# [2] = human hepatoma cell viability loss – ATP luminescence, cytotoxicity control for P. falciparum antimalarial project, primary screen (AID 2303;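 active = inhibition above 50%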;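 note: 0% = DMSO wells and 100% = digitonin-killed cells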); settings: HepG2 viability, 24-48 h, at 10 µM, active compounds read high
# [3] = target: L-lactate dehydrogenase (Plasmodium falciparum (isolate CDC / Honduras)) (UniProt Q27743); experiment: PfLDH activity inhibition – cell lysate, 3D7 strain, counter-screen for P. falciparum growth inhibition project (AID 2304);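 note: 0% = vehicle and 100% = reference inhibitor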; settings: P. falciparum 3D7 crude extract, LDH APAD/NBT absorbance; at 2 µM; active compounds read high
# [4] = inhibition of 3D7 malaria parasite growth – strain 3D7 (AID 2306);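 note: 0% = DMSO wells and 100% = chloroquine plus artemisinin control wells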; settings: P. falciparum 3D7 erythrocytic growth, LDH absorbance, 72 h; at 2 µM; active compounds read high
# [5] = compounds altering circadian rhythm period length – cell-based, LOPAC library, luminescence reporter (AID 2774); settings: circadian reporter cells, at 7 µM, actives lie on both sides;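 note: values are relative to mean of DMSO wells on each plate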
# Sequence of L-lactate dehydrogenase (Plasmodium falciparum (isolate CDC / Honduras)) (Q27743 whole entry, looked up): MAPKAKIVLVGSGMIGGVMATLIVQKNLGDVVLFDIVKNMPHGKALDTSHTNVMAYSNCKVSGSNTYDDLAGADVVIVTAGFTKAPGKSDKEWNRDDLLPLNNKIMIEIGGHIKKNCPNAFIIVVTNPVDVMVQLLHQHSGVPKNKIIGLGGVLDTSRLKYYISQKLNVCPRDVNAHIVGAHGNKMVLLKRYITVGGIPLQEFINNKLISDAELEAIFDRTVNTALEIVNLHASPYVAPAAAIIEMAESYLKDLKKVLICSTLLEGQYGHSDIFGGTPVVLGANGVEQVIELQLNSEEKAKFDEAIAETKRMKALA
smiles,measurement,setting,value
COC(=O)c1ccc(CC(C)NCC(O)c2cccc(C(F)(F)F)c2)cc1 (configuration not stated),growth inhibition,[1],87% (active) and 73% (active)
same,inhibition,[2],-8% and -9%
same,inhibition,[3],-4% and -1%
same,growth inhibition,[4],97% (active) and 94% (active)
Oc1ccc2c3c1O[C@H]1[C@@H](O)CC[C@@]4(O)C(C2)N(CC2CCC2)CCC314 (some centres not stated),period change,[5],-0.2 h
CC[C@@H]1/C=C/C=C/C[C@H](C)[C@@H](O)[C@](C)(O)C(=O)[C@H](C)[C@@H](O)[C@H](C)C(=O)[C@H](C)[C@@H](O)[C@H](C)/C=C/C(=O)O[C@H]2[C@@H](C)[C@@H](CC1)O[C@@]1(CC[C@@H](C)[C@@H](CC(C)O)O1)[C@@H]2C (some centres not stated),period change,[5],-1.77 h
COc1ccc(CCN)cc1O,period change,[5],0.08 h
